These results are taken from PubChem BioAssay AID1851 (National Center for Advancing Translational Sciences (NCATS), 2009).

About 5,700 (36%) of roughly 16,000 compounds were called active. Not shown: some 24% with an inconclusive outcome. This is one part of the list. Values without a mark were called inactive. Calls follow the shape of the dose curve; as a rule, active = well fitted curve in the direction sought with a large enough effect; inconclusive = small, poorly fitted or top-dose-only effect, or effect the other way; inactive = no such curve, though single readings can be large or run the other way.

The AC50 is the concentration at which the activity in the assay is half-maximal.
% is scaled to controls: 0 for no effect and ±100 for the full control effect.

This experiment deals with Cytochrome P450 1A2 (Homo sapiens) (UniProt P05177). Briefly: Cytochrome panel assay with activity outcomes. The note with it: recombinant CYP, pro-luciferin dealkylation, luminescence, p450-cyp1a2; series mostly up to 57.1 µM.
Sequence of Cytochrome P450 1A2 (Homo sapiens) (P05177 whole entry, looked up): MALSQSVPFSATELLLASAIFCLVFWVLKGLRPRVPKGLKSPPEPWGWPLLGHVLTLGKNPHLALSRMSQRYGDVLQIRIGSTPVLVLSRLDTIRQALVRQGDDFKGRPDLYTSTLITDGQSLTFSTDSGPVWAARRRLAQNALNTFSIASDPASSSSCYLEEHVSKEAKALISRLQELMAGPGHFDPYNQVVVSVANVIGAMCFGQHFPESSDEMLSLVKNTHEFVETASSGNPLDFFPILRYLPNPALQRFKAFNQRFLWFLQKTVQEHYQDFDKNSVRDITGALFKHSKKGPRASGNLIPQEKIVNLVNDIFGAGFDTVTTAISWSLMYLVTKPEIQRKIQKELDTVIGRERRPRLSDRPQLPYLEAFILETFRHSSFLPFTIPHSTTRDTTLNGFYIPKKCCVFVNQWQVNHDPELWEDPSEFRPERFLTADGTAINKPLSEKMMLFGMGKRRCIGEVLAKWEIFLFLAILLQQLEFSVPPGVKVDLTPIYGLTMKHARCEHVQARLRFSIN
`COc1ccc(COC(=O)N/N=C2/C[C@@H](O)[C@@H](O)[C@@H]3[C@@H]4C(=O)N([C@@H](C)c5ccccc5)C(=O)[C@H]4CC[C@H]23)cc1`: the activity, negative = inhibition was -2.7% [at 11.4 µM].

With `C#CCN(C)Cc1ccccc1`, the AC50 result is “inactive”.

Consider `Cc1ccc(/C(N)=N/OC(=O)Cc2cccs2)cc1`, for which the half-maximal activity concentration (AC50) was 15800 nM (active).

For the compound `O=C(O)c1ccccc1OP(=O)(O)O`, the activity, negative = inhibition was -1.68% [at 25.6 µM].

For `Cc1noc(C)c1C(=O)N1CCC2(CCN(C(=O)Nc3ccccc3)CC2)CC1`, the AC50 result is “inactive”.

Turning to `CCn1c(CC(=O)Nc2ccc(C)cc2)nnc1SCC(=O)Nc1nc(C)cs1`, the AC50 result was “inactive”.

As for `COc1ncc2nc(CCc3ccccc3)c(=O)n(CCC#N)c2n1`, the AC50 is 15800 nM (active).

As to `CCOc1ccc2ccccc2c1C(=O)N[C@@H]1C(=O)N2[C@@H]1SC(C)(C)[C@@H]2C(=O)O`, the AC50 result was “inactive”.

With `Cc1ccc(NC(=S)NC2CCCC2)cc1`, the AC50 is 15800 nM (active).

In the case of `COc1c(O[C@H]2O[C@@H](CO)[C@@H](O)[C@@H](O)[C@@H]2O)cc2c(c1OC)-c1ccc(SC)c(=O)cc1[C@H](NC(C)=O)CC2`, the activity, negative = inhibition is -16.7% [at 25.6 µM].

On to `Cc1ccnc(NS(=O)(=O)c2ccc(N)cc2)n1`, for which the AC50 result is “inactive”.

For `CN(NC(=O)NN)c1ncc(C(F)(F)F)cc1Cl`, the AC50 is 14100 nM (active).

For `O=S(=O)(c1ccccc1)N1CCC[C@@]2(CCN(C(c3ccccc3)c3ccccc3)C2)C1`, the AC50 result was “inactive”.

For the compound `c1ccc(-c2nc3ccccn3c2NCc2ccc3c(c2)OCO3)cc1`, the concentration at half-maximal activity (AC50) is 1780 nM (active).

`CCOC(=O)C1=C(c2ccccc2)N=c2s/c(=C\c3ccc(O)cc3)c(=O)n2C1c1cccs1` (configuration not stated): the AC50 entry is “inactive”.

For the compound `Cc1ccccc1-c1cncnc1Nc1ccccc1`, the AC50 was 15800 nM (active).

In the case of `COc1ccc(-c2nc3cnc(N4CCNCC4)nc3n(C3CC3)c2=O)cc1`, the concentration at half-maximal activity (AC50) was 6310 nM (active).

Regarding `CO[C@H]1COC(=O)[C@@H](C)COC(=O)[C@@H](COCc2ccccc2)NC(=O)C/C=C\[C@H]1C`, the activity, negative = inhibition is 3.03% [at 11.4 µM].

`O=C(O)CSSCC(=O)O`: the activity, negative = inhibition was -2.44% [at 11.4 µM].

For `CCOc1ccc(-c2cc(CCCC(=O)NCCc3ccc(OC)c(OC)c3OC)no2)cc1`, the AC50 is 63.1 nM (active).

In the case of `COn1c(SC(C)C)nc2ccccc2c1=O`, the concentration at half-maximal activity (AC50) is 708 nM (active).

Regarding `COCOc1ccc(Br)cc1C(=O)[C@H]1O[C@H]1c1cccc(OC)c1`, the activity, negative = inhibition was -9.07% [at 11.4 µM].

Turning to `C[C@@H](C[N+](C)(C)C)OC(N)=O`, the AC50 result was “inactive”.

In the case of `Cc1cc(C)c(C#N)c(SCS(=O)c2ccc(C(C)(C)C)cc2)n1` (configuration not stated), the AC50 was 20000 nM (active).

Take `CO[C@@H](C(C)C)[C@@H](C)[C@@H]1OC(=O)C[C@@H]1O`: the activity, negative = inhibition was -5.03% [at 11.4 µM].

As to `CCOC(=O)c1cnc2ccc(C)cc2c1Sc1ccccc1C(=O)OC`, the half-maximal activity concentration (AC50) is 3550 nM (active).

Regarding `Cc1ccc2c(c1)N(CCC(=O)NCCN1CCOCC1)C(=O)CO2`, the AC50 result is “inactive”.

For the compound `CCCCN1CCCC[C@H]1C(=O)Nc1c(C)cccc1C`, the half-maximal activity concentration (AC50) is 5010 nM (active).

In the case of `CC(=O)Nc1c2c3c(cccc3n(C)c1=O)C(=O)c1ccccc1-2`, the AC50 is 2510 nM (active).

Turning to `O=C(Cc1ncc(C(F)(F)F)cc1Cl)Nc1cccc(Br)c1`, the AC50 is 17800 nM (active).

Take `O=C(Nc1ccc(Cl)cc1)OCc1cc(-c2ccccc2Cl)on1`: the AC50 was 447 nM (active).

In the case of `C[C@@H](C[C@H](N)C(=O)O)C(=O)O`, the activity, negative = inhibition was -18.7% [at 11.4 µM].

On to `O=C(NCCc1c[nH]c2ccccc12)C1CCN(c2nnc(N3CCCC3=O)s2)CC1`, for which the AC50 is 20000 nM (active).

Regarding `O=C(Cn1cc(C(=O)c2ccco2)c2ccccc21)NCc1ccco1`, the half-maximal activity concentration (AC50) was 11200 nM (active).

Regarding `Nn1nnc2ccccc21`, the AC50 was 12600 nM (active).

Turning to `CC(C)=CC(=O)OCC(=O)Nc1ncc(Cl)c(C)c1Cl`, the AC50 was 25100 nM (active).

For the compound `CN1CCN(c2ncc3nc(-c4cccc(C#N)c4)c(=O)n(CCC#N)c3n2)CC1`, the AC50 result is “inactive”.

Consider `O=C(c1n[nH]c(=O)c2ccccc12)N1CCN(C2c3ccccc3-c3ccccc32)CC1`, for which the half-maximal activity concentration (AC50) was 15800 nM (active).

For `c1ccc(-c2nc(NCCCn3ccnc3)c3oc4ccccc4c3n2)cc1`, the half-maximal activity concentration (AC50) was 39.8 nM (active).

Consider `CCOC(=O)C(=Cc1ccc(F)cc1)C(=O)OCC`, for which the concentration at half-maximal activity (AC50) was 25100 nM (active).

For `COc1cccc(Nc2ncc3ncc(=O)n(Cc4cccs4)c3n2)c1`, the concentration at half-maximal activity (AC50) is 1580 nM (active).

In the case of `Cc1noc(C)c1C(=O)N1CCC2(CC1)CN(C(=O)Nc1cccc(F)c1)C2`, the AC50 result is “inactive”.

As for `c1ccc(-c2nc(-c3cccs3)[nH]c2-c2ccccc2)cc1`, the concentration at half-maximal activity (AC50) is 1000 nM (active).

As to `Cc1cc(NC(=O)C2=C(O)c3ccccc3S(=O)(=O)N2C)no1`, the activity, negative = inhibition was -6.66% [at 25.6 µM].

Take `Cc1cccc(CNc2nc(-c3ccc4c(c3)OCO4)nc3ccccc23)c1`: the concentration at half-maximal activity (AC50) was 631 nM (active).

Consider `O=C(O)/C(=C\c1ccccc1)c1ccccc1`, for which the activity, negative = inhibition was -20.8% [at 11.4 µM].

Take `O=C(CSc1ccccc1)Nc1ccc(NC(=O)c2ccco2)cc1`: the AC50 result was “inactive”.

`Cc1cc(C)n2nc(-c3sccc3-n3cccc3)cc2n1`: the concentration at half-maximal activity (AC50) was 5010 nM (active).

Regarding `CCOC(=O)c1cccc(NC(=O)COc2ccc([N+](=O)[O-])cc2)c1`, the AC50 is 12600 nM (active).

As for `c1ccc2c(c1)oc1c(NCCCn3ccnc3)ncnc12`, the AC50 is 56.2 nM (active).

Turning to `CC(C)On1c(SC(C)C)nc2ccccc2c1=O`, the AC50 was 2000 nM (active).

Regarding `COC(=O)Nc1ccc2[nH]cc(CCNC(C)=O)c2c1`, the concentration at half-maximal activity (AC50) was 316 nM (active).

With `COc1cc(C2C(C(=O)c3ccc(C)o3)=C(O)C(=O)N2CCc2ccccc2)ccc1O` (configuration not stated), the AC50 result is “inactive”.

Turning to `COc1cccc(C2NC(c3cccc(OC)c3O)C(C)C(=O)C2C)c1O` (configuration not stated), the AC50 entry is “inactive”.

On to `COCC(=O)Nc1c(I)c(C(=O)NC[C@@H](O)CO)c(I)c(C(=O)N(C)C[C@@H](O)CO)c1I`, for which the activity, negative = inhibition is 0.0909% [at 25.6 µM].

As for `CC(=O)C[C@H](c1ccc([N+](=O)[O-])cc1)c1c(O)c2ccccc2oc1=O`, the AC50 result is “inactive”.

As for `CCc1nnc(NS(=O)(=O)c2ccc(N=Cc3c(C)[nH]n(-c4ccc(C)cc4)c3=O)cc2)s1`, the AC50 result is “inactive”.

For `C/C(CCN1CCCCc2nc(C)c(C)cc21)=N\OC[C@@H](O)[C@@H]1O[C@@H]2OC(C)(C)O[C@@H]2[C@H]1O`, the activity, negative = inhibition was -3.55% [at 11.4 µM].

As to `O=C(O)CCC(=O)c1ccc2ccc3cccc4ccc1c2c34`, the AC50 is 1260 nM (active).

On to `Cc1ccc(N=C/C(C(=O)C(F)(F)F)=C(\O)c2cccs2)cc1`, for which the AC50 is 12600 nM (active).

As to `CCOc1cc(-c2noc(N)c2C#N)cc(OCC)c1OCC`, the AC50 is 141 nM (active).

`COC(=O)c1ccc(NC(=S)NC2CCCCC2)cc1`: the half-maximal activity concentration (AC50) is 14100 nM (active).
